The source made the active and inactive calls. Unless noted, no rule for the calls is given here.
How the values were obtained:
[1] = compound effects on lung adenocarcinoma cell viability – A549, calcein-AM fluorescence, 48 h, basal, profiling panel (AID 1162); conditions: higher = more signal; also: test concentration not given here
[2] = compound effects on differentiated 3T3-L1 adipocyte viability – cell-based, 3T3-L1 adipocytes, calcein-AM fluorescence, 48 h, basal, profiling panel (AID 1163); conditions: 3T3-L1 adipocytes viability, higher = more signal; also: test concentration not given here
[3] = compound effects on hepatocellular carcinoma cell viability – HepG2, calcein-AM fluorescence, 48 h, basal, profiling panel (AID 1164); conditions: higher = more signal; also: test concentration not given here
[4] = compound effects on multiple myeloma cell viability – MM1S, calcein-AM fluorescence, 48 h, basal, profiling panel (AID 1165); conditions: higher = more signal; also: test concentration not given here
[5] = calcein-AM signal in unstimulated myeloma cells – cell-based, calcein-AM fluorescence, 48 h, PK04 Diversity Set, profiling panel (AID 1166); conditions: RPMI8226 myeloma viability, higher = more signal;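 also: cells grown under basal conditions without added stimulus; test concentration not given here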
[6] = JC-1 mitochondrial signal, unstimulated HepG2 cells – cell-based, JC-1 fluorescence, 24 h, 100 nL compound, profiling panel (AID 1167); conditions: HepG2 mitochondrial potential, higher = more signal; also: test concentration not given here
[7] = JC-1 mitochondrial signal, unstimulated adipocytes – cell-based, JC-1 fluorescence, 3T3-L1 adipocytes, 24 h, 100 nL compound, profiling panel (AID 1168); conditions: JC-1 mitochondrial fluorescence, higher = more signal, called active from +8 up or from −8 down; also: test concentration not given here
[8] = JC-1 mitochondrial signal, unstimulated myeloma cells – cell-based, JC-1 fluorescence, RPMI8226, 24 h, 100 nL compound, profiling panel (AID 1169); conditions: JC-1 mitochondrial potential fluorescence, higher = more signal; also: test concentration not given here
[9] = JC-1 mitochondrial signal, unstimulated MM1S myeloma – cell-based, JC-1 fluorescence, 24 h, 100 nL compound, profiling panel (AID 1170); conditions: MM1S mitochondrial potential, higher = more signal; also: test concentration not given here
[10] = resazurin metabolic signal in A549 cells – cell-based, resazurin fluorescence, 24 h, PK04 Diversity Set, profiling panel (AID 1171); conditions: A549 viability, higher = more signal, called active from +8 up or from −8 down; also: test concentration not given here
[11] = resazurin metabolic signal in HepG2 cells – cell-based, resazurin fluorescence, 24 h, PK04 Diversity Set, profiling panel (AID 1172); conditions: HepG2 viability, higher = more signal; also: test concentration not given here
[12] = budding yeast growth changes without added modifier – OD600, strain BY4716, 24 h, basal condition, primary screen (AID 1173); conditions: S. cerevisiae BY4716 growth, OD600, 24 h; higher = more signal, called active from +8 up or from −8 down
[13] = viability profiling in MM1S myeloma cells – cell-based, resazurin fluorescence, basal, 24 h, PK04 Diversity Set, profiling panel (AID 1174); conditions: higher = more signal, called active from +8 up or from −8 down; also: test concentration not given here
[14] = target: Dihydroorotate dehydrogenase (quinone), mitochondrial (Plasmodium falciparum (isolate 3D7)) (UniProt Q08210); assay: inhibition of P. falciparum DHODH – biochemical, C-terminal His tag, absorbance 600 nm, primary screen (AID 1175); conditions: PfDHODH enzyme, DCIP absorbance 600 nm; higher = more signal, called active from +8 up or from −8 down;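 also: recombinant parasite enzyme with a five histidine tag at its C terminus; test concentration not given here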
[15] = inhibition of PAO1 biofilm formation – strain PAO1, LB-PBS medium, absorbance 600 nm, primary screen (AID 1176); also: test concentration not given here; conditions: P. aeruginosa PAO1 growth/biofilm, A600, 12 h; higher = more signal
[16] = growth modulation of vineyard yeast isolate – strain RM11-1a, OD600, basal, 24 h, primary screen (AID 1177);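 also: cultures grown under basal conditions with no added stressor; test concentration not given here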; conditions: S. cerevisiae RM11-1a growth, OD600, 24 h; higher = more signal, called active from +8 up or from −8 down
[17] = growth of efflux-deficient E. coli DRC39 – strain DRC39, OD650, 24 h, E. coli filamentation inducers, primary screen (AID 1178);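 also: growth measured as culture turbidity by optical density at 650 nm; test concentration not given here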; conditions: E. coli DRC39 acrAB, higher = more signal, called active from +8 up or from −8 down
[18] = growth of efflux-deficient E. coli DRC39 – strain DRC39, OD650, 48 h, E. coli filamentation inducers, primary screen (AID 1179);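 also: screen aims at cell division blockers that make cells filament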; conditions: E. coli DRC39 delta-acrAB growth, higher = more signal, called active from +8 up or from −8 down
[19] = viability profiling in RPMI8226 myeloma cells – cell-based, resazurin fluorescence, basal, 24 h, PK04 Diversity Set, profiling panel (AID 1180); conditions: higher = more signal;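 also: RPMI8826 multiple myeloma cell line at 5000 cells per well; test concentration not given here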
[20] = target: E3 ubiquitin-protein ligase XIAP (Homo sapiens) (UniProt P98170); assay: small molecules binding XIAP protein – biophysical, small-molecule microarray, fluorescence 635 nm, primary screen (AID 1181); conditions: higher = more signal;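 also: score merges 667 nm emission and signal to noise over triplicate slides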
Chain of E3 ubiquitin-protein ligase XIAP (Homo sapiens) (P98170 whole entry, looked up): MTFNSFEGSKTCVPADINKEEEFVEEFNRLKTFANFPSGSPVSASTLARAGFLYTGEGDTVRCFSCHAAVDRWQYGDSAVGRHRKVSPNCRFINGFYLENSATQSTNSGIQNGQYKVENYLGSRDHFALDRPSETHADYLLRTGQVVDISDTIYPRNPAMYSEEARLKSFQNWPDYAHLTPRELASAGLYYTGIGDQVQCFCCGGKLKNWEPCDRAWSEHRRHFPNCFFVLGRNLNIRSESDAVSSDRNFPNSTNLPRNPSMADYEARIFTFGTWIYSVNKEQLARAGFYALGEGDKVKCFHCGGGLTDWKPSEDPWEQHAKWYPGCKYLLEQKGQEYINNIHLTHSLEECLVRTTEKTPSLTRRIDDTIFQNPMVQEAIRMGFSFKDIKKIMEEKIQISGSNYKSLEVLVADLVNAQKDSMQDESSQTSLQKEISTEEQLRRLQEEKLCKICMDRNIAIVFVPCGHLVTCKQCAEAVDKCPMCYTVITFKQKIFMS

Chain of Dihydroorotate dehydrogenase (quinone), mitochondrial (Plasmodium falciparum (isolate 3D7)) (Q08210 whole entry, looked up): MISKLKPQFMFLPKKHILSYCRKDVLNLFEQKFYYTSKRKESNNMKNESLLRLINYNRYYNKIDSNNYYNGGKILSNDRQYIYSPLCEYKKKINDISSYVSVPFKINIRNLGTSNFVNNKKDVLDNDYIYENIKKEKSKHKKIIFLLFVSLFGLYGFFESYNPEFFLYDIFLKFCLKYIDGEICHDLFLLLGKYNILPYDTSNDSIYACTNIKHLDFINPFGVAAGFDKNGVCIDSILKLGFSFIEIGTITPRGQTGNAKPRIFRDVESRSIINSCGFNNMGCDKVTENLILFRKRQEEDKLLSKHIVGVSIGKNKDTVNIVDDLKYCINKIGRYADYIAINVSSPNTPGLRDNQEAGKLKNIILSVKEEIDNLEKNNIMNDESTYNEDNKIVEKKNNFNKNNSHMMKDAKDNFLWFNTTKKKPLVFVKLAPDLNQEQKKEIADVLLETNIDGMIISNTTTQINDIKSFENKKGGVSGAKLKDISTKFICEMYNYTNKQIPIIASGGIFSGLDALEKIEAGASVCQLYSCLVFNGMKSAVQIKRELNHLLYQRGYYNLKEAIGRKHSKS

SMILES | z-score [1] | z-score [2] | z-score [3] | z-score [4] | z-score [5] | z-score [6] | z-score [7] | z-score [8] | z-score [9] | z-score [10] | z-score [11] | z-score [12] | z-score [13] | composite z-score [14] | z-score [15] | z-score [16] | z-score [17] | z-score [18] | z-score [19] | composite z-score [20]
N[C@@H](Cc1ccccc1)C(=O)NCc1cn(Cc2ccccc2)nn1 | 0.322 | 0.0811 | -0.256 | -0.0838 | -1.11 | 0.178 | -0.0638 (inactive) | 0.556 | 0.919 | 0.825 (inactive) | 0.68 | -1.38 (inactive) | 0.323 (inactive) | -0.777 (inactive) | -0.452 (inactive) | -0.0114 (inactive) | 1.35 (inactive) | 0.614 (inactive) | 0.449 | -0.227
CCOC(=O)C[C@H]1[C@H](OC(=O)c2ccccc2-c2ccccc2)[C@@H](NC(=O)c2ccc3ccccc3c2)c2cc(OCCCO)ccc2N1C(=O)c1ccccc1 | 0.065 | 0.257 | -0.336 | -0.306 | -0.604 | 0.579 | 0.633 (inactive) | -0.25 | 0.171 | -0.385 (inactive) | -0.655 | 0.264 (inactive) | 0.0324 (inactive) | 0.198 (inactive) | -0.341 (inactive) | 0.874 (inactive) | 0.547 (inactive) | 0.203 (inactive) | 0.225 | -0.0988
C=C(/C(=C/C[C@H](OC(=O)c1ccncc1)c1ccc(CO)o1)c1cnc2ccccc2c1)C(C)C | 1.07 | 0.521 | -0.181 | -2.88 | -1.25 | -0.211 | 0.0957 (inactive) | 0.319 | -0.161 | 0.208 (inactive) | -0.0499 | -1.2 (inactive) | -0.0537 (inactive) | -7.44 (inactive) | 1.16 (inactive) | 0.481 (inactive) | 0.586 (inactive) | 0.0868 (inactive) | 0.601 | -0.0749
COc1ccc(CCNC(=O)[C@@]2(Sc3ccc(C)cc3)CC(=O)N(Cc3ccccc3C(F)(F)F)[C@@H]2c2ccc(CO)cc2I)cc1 | 0.751 | -0.178 | -0.253 | -2.41 | -2.36 | -1.03 | -0.322 (inactive) | -0.714 | -0.841 | 0.956 (inactive) | 0.267 | -5.78 (inactive) | -2.05 (inactive) | -1.6 (inactive) | -0.171 (inactive) | -1.77 (inactive) | 0.0424 (inactive) | 0.189 (inactive) | -1.72 | 0.1
CCCC=C(CCC)[C@@H](NC(=O)c1cccs1)c1ccc(C(=O)OC)cc1 | 0.126 | -0.302 | -0.125 | 0.388 | 0.45 | -0.115 | -0.0911 (inactive) | 0.973 | -0.997 | 0.902 (inactive) | 0.756 | 1.07 (inactive) | 0.645 (inactive) | 0.519 (inactive) | -0.94 (inactive) | -0.27 (inactive) | 0.204 (inactive) | -0.814 (inactive) | 0.429 | -0.031
[N-]=[N+]=Nc1ccccc1C[C@@]1(C(=O)NCCN2CCOCC2)N=C(c2ccc(OCCCO)cc2)O[C@@H]1c1ccccc1N=[N+]=[N-] | -1.96 | 0.205 | -2.04 | -2.94 | -3.31 | -0.112 | -0.29 (inactive) | -1.26 | -1.27 | -1 (inactive) | -1.02 | -3.4 (inactive) | -2.12 (inactive) | 0.322 (inactive) | -0.124 (inactive) | 0.26 (inactive) | -0.229 (inactive) | -1.02 (inactive) | -2.02 | 0.17
[N-]=[N+]=Nc1ccccc1C[C@@]1(C(N)=O)N=C(c2ccc(OCCCO)cc2)O[C@@H]1c1ccccc1N=[N+]=[N-] | -1.53 | 1.08 | -0.727 | -1.68 | -4.08 | -1.11 | -1.35 (inactive) | -1.23 | -0.169 | -0.385 (inactive) | 0.212 | -3.3 (inactive) | -0.902 (inactive) | -0.652 (inactive) | 0.0405 (inactive) | -0.739 (inactive) | 0.891 (inactive) | -0.174 (inactive) | -0.76 | -0.112
